The record followed here is PubChem BioAssay (NCATS).

Values joined by “and” are separate entries in the source; they are usually repeats but may differ in a detail not shown here. Equal entries are not always repeated. Results filed as inconclusive are left out. Active and inactive are the calls of the source. Calls follow the shape of the dose curve; as a rule, active = well fitted cell-killing curve with a large enough effect; inconclusive = small, poorly fitted or top-dose-only effect; inactive = flat fitted curve, though single readings scatter.
% is scaled to controls: 0 for no effect and ±100 for the full control effect; potency is read from the fitted curve at half-maximal effect.

A short description of this experiment: Cellular viability qHTS for adrenocortical cancer (ACC) cell line SW-13 (AID 1963989). Also: nearly all actives have a fitted effect of over 65% in size.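 As to activity (max response): cells grown in serum-free medium with ITS supplement.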 The note with it: SW-13 ACC cells viability, CellTiter-Glo, 48 h; activity (max response): stronger effect = lower value. The gist of the method: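 IC50 and maximal-response values come from four-parameter logistic fits of titration data. SW-13 cells in serum-free medium received compounds (up to 46 uM final) for 48 h before CellTiter-Glo luminescence.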
In the case of `CS(=O)(=O)CCNCc1ccc(-c2ccc3ncnc(Nc4ccc(OCc5cccc(F)c5)c(Cl)c4)c3c2)o1`, the Potency was 18.4 µM (active) and 14.1 µM (active).

For the compound `CC(=O)OCCN1C(=O)c2c(C)nc3ccc(S(=O)(=O)N4CCOCC4)cc3c2C1=O`, the activity (max response) is -3.53% (inactive).

For the compound `Cc1ccc(C(=O)N(CCCN)[C@@H](c2oc3cc(Cl)ccc3c(=O)c2Cc2ccccc2)C(C)C)cc1`, the Potency is 0.0141 µM (active).

`CC(C)(S)[C@@H](N)C(=O)O`: the activity (max response) was 0.215% (inactive). In the case of `NC1(C(=O)N[C@@H](CCO)c2ccc(Cl)cc2)CCN(c2ncnc3[nH]ccc23)CC1`, the activity (max response) is -21.3% (inactive). The same measure, in the same setting: under `CC1(C)[C@H](C(=O)O)N2C(=O)C[C@H]2S1(=O)=O` stands 9.85% (inactive). Regarding `C#Cc1cccc(Nc2ncnc3cc(OCCOC)c(OCCOC)cc23)c1`, the Potency is 4.11 µM (active) and 8.91 µM (active). Regarding `COc1cc2c(cc1-c1c(C)noc1C)ncc1[nH]c(=O)n([C@H](C)c3ccccn3)c12`, the activity (max response) was -16.6% (inactive). Regarding `Cn1c(NCCN(CCO)CCCc2ccc([N+](=O)[O-])cc2)cc(=O)n(C)c1=O`, the activity (max response) is 5.91% (inactive) and 4.46% (inactive). On to `CCOc1cc(N2CCC(O)CC2)ccc1Nc1ncc2c(n1)N(C)c1ccccc1C(=O)N2C`, for which the Potency was 15.8 µM (active). As for `c1cncc(CN2CCC(n3ncc4c(N5CCOCC5)nc(-c5ccc6[nH]ccc6c5)nc43)CC2)c1`, the activity (max response) is -29.6% (inactive). Regarding `CN(C)c1ccc(C(=O)NCCCCCCC(=O)NO)cc1`, the Potency is 4.47 µM (active). For `CCc1nc(N)nc(N)c1-c1ccc(Cl)cc1`, the Potency is 1.46 µM (active) and 3.98 µM (active).
